Source: PubChem (National Center for Advancing Translational Sciences (NCATS))
In the library only some 11% were active in any assay of this set; here they are far more common.
HP1b binding inh: blocks HP1-beta chromodomain binding to methylated histone tails | AlphaScreen HP1-beta / biotin-H3K9me3 peptide binding | AID 540317 | Potency, µM (doses to about 114 µM), for inactives: top-dose activity change, negative = inhibition, actives largely listed as inhibitors | actives 0.56% (n = 390,000) | P83916; note: nearly all actives have a fitted effect of over 70% in size
Target sequence (P83916 whole entry, looked up): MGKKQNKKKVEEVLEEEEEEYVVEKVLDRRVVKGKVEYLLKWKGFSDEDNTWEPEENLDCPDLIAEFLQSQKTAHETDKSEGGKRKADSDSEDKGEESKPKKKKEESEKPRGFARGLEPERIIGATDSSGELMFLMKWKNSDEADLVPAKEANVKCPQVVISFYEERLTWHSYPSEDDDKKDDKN
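HP1-beta protein (50 nM final) preincubated 30 min at room temperature with biotinylated H3(1-18)K9me3 peptide (50 nM) in PBS pH 7.4, 0.01% Tween-20, then compound added for 30 min. AlphaScreen streptavidin donor/nickel chelate acceptor beads (10 ug/mL final), 30 min dark, luminescence read.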
L3MBTL1 block: inhibitors of human L3MBTL1; Potency, µM (titrated, usually from 57.1 µM), inactives show top-dose activity, negative = inhibition, hits mostly inhibitors; actives 0.66% (n = 230,000); Q9Y468; AlphaScreen L3MBTL1–H3K9me1 peptide binding; note: % is set by controls: 0 for no effect and ±100 for the full control effect; nearly all actives have a fitted effect of over 60% in size
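L3MBTL1 50 nM + b-AHA-H3(1-15)K9me1 75 nM, 30 min RT; compound added, 30 min RT; streptavidin donor/Ni-chelate acceptor beads 10 ug/mL each final, 30 min RT dark; AlphaScreen read.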
JMJD2A Tudor inh: blocks the human JMJD2A Tudor domain | actives 4.4% (n = 390,000) | AlphaScreen JMJD2A-Tudor / H3K4me3 peptide binding | AID 504339 | Potency, µM (highest dose often 114 µM), without a hit: top-dose activity change, negative = inhibition, most hits filed as inhibitors; note: % is set by controls: 0 for no effect and ±100 for the full control effect; nearly all actives have a fitted effect of over 50% in size
G9a block: blocks human histone lysine methyltransferase G9a; Q96KQ7; G9a H3K9 monomethylation, AlphaScreen, 2 h; Potency, µM (titrated, usually from 102 µM), without a hit: at the highest dose activity, negative = inhibition, hits mostly inhibitors; actives 8.8% (n = 350,000); note: % is set by controls: 0 for no effect and ±100 for the full control effect; nearly all actives have a fitted effect of over 75% in size
Target sequence (Q96KQ7 913-1193 limits assumed): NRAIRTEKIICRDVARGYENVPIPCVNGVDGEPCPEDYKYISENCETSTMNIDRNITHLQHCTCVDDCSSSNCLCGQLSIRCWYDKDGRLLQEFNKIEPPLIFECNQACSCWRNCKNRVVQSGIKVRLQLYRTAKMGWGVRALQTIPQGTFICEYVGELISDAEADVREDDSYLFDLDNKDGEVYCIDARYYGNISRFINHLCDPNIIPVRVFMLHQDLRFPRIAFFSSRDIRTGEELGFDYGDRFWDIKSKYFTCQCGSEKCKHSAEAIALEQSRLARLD
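Chemiluminescent proximity detection of H3K9 monomethylation, read after 10 min bead incubation in the dark. Reaction: 20 nM G9a, 500 nM biotin-H3K9 peptide, 20 uM SAM cofactor, 2 h, room temperature, following 15 min enzyme-compound preincubation.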
BAZ2B block: inhibitors of human BAZ2B bromodomain. Q9UIF8. AlphaScreen BAZ2B-H3K14Ac peptide displacement. Potency, µM (top dose mostly 114 µM), for inactives: at the highest dose activity change, negative = inhibition, hits mostly inhibitors. actives 4.4% (n = 360,000); note: % is set by controls: 0 for no effect and ±100 for the full control effect; nearly all actives have a fitted effect of over 60% in size
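Compounds, titrated to a top concentration of 110 uM, were incubated 30 min at room temperature with preformed BAZ2B/acetyl-K14 H3 peptide complex (50 nM each). Proximity signal was measured by AlphaScreen after 20 min with beads.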
An asterisk follows results filed as active; [ ] = remark or other dose. Calls come from the whole dose curve; as a rule, active = well fitted inhibition curve with a large enough effect; inconclusive = small, poorly fitted or top-dose-only effect; inactive = no such curve, though single readings can be large or run the other way. Potency is the fitted concentration of half-maximal effect.

O=C(c1ccc(-c2ccccc2)cc1)C1CCCN(Cc2ccncc2)C1 (centres undefined) was read as HP1b binding inh 6%, L3MBTL1 block -3%, JMJD2A Tudor inh inconclusive and BAZ2B block -12%.
For CCOC(=O)c1c(NC(=O)C2CCCO2)sc2c1CCC2 (centres undefined) the results were HP1b binding inh 6%, JMJD2A Tudor inh -5%, G9a block 0%[59 µM] and BAZ2B block -36%.
For O=C(Cc1ccc(Br)cc1)Nc1ncc([N+](=O)[O-])s1 the results were HP1b binding inh 2%, JMJD2A Tudor inh -26%, G9a block 28µM* and BAZ2B block 50µM*.
COC(=O)c1ccc(C2/C(=C(\O)c3ccc4c(c3)OCCO4)C(=O)C(=O)N2c2nnc(C)s2)cc1 (centres undefined) was read as HP1b binding inh 66%, JMJD2A Tudor inh -29%, G9a block 45µM* and BAZ2B block -38%.
For O=C1c2ccccc2C(=O)c2c1ccc(C(=O)N1CCCCC1)c2NCCO the results were HP1b binding inh -23%, L3MBTL1 block -5%, JMJD2A Tudor inh -19%, G9a block 18%[59 µM] and BAZ2B block -5%.
Screening COc1ccc2c(c1)[n+](=O)c(C(C)=O)c(C)n2[O-] returned HP1b binding inh inconclusive, JMJD2A Tudor inh -17%[11.4 µM], G9a block 28µM* and BAZ2B block -7%.
For CCc1ccc(Nc2nnc(-n3nc(C)cc3C)c3ccccc23)cc1 the results were HP1b binding inh 121%, JMJD2A Tudor inh 2%, G9a block 35%[59 µM] and BAZ2B block 45%.
`Cc1cccc(Nc2nc(-c3cccs3)cs2)n1` gave HP1b binding inh -22%, L3MBTL1 block -6%[11.4 µM], JMJD2A Tudor inh -23%, G9a block 8.9µM* and BAZ2B block -32%.
`Fc1cccc(-c2n[nH]c(=S)n2-c2ccccc2)c1` gave HP1b binding inh -22%, L3MBTL1 block 2%[2.29 µM], JMJD2A Tudor inh 7.9µM*, G9a block 20%[0.501 µM] and BAZ2B block -36%.
Screening COc1ccccc1NC(=O)c1sc2nc3c(c(C(F)(F)F)c2c1N)CN(C(C)=O)CC3 returned HP1b binding inh 22%, JMJD2A Tudor inh -30%, G9a block -12%[59 µM] and BAZ2B block -32%.
`Cc1onc(-c2ccccc2)c1C(=O)Nc1ncc([N+](=O)[O-])s1` gave HP1b binding inh -3%, JMJD2A Tudor inh -15%, G9a block 45µM* and BAZ2B block -29%.
Screening O=C(NN1CCOCC1)c1ccccc1F returned HP1b binding inh 29%, JMJD2A Tudor inh -11% and BAZ2B block 0%.
`CCCCC(=O)NC(c1ccccc1OC)c1ccc2cccnc2c1O` (centres undefined) gave HP1b binding inh 51%, JMJD2A Tudor inh -19%[11.4 µM], G9a block 8% and BAZ2B block inconclusive.
Screening N#C/C(=C/c1ccc(-c2cc([N+](=O)[O-])ccc2Cl)o1)C(N)=O returned HP1b binding inh 47%, JMJD2A Tudor inh -21% and BAZ2B block inconclusive.
Screening COc1ccc(F)cc1S(=O)(=O)NCC(c1ccco1)S(=O)(=O)c1ccc(F)cc1 (centres undefined) returned HP1b binding inh 27%, JMJD2A Tudor inh -17%, G9a block -3%[59 µM] and BAZ2B block -5%.
CS(=O)(=O)c1ccc(C(=O)OCC(=O)NCC2CCCO2)cc1[N+](=O)[O-] (centres undefined) was read as HP1b binding inh 30% and JMJD2A Tudor inh -9%.
Cc1ccc(OCC(=O)O/N=C(\N)Cc2ccc([N+](=O)[O-])cc2)cc1C was read as HP1b binding inh 26%, JMJD2A Tudor inh 1%, G9a block inconclusive and BAZ2B block 0%.
CCOc1ccccc1NS(=O)(=O)c1ccc(OC)c(OC)c1 was read as HP1b binding inh 40%, L3MBTL1 block 2%, JMJD2A Tudor inh -1%, G9a block 13%[59 µM] and BAZ2B block 0%.
Cc1ccc(C2=NN=C(NC(=O)CSc3nncn3C)SC2)cc1 was read as HP1b binding inh 35µM*, L3MBTL1 block -14%, JMJD2A Tudor inh inconclusive, G9a block 22µM* and BAZ2B block -13%.
